Test results published in PubChem BioAssay AID1508623 (National Center for Advancing Translational Sciences (NCATS), 2021).
Screen size: about 48,000 compounds; about 450 (0.94%) were called active. About 19% were inconclusive and are not listed. For the sample, actives were picked, then their nearest neighbours and some compounds at random. Unmarked numbers belong to inactive results. Calls follow the shape of the dose curve; as a rule, active = well fitted inhibition curve with a large enough effect; inconclusive = small, poorly fitted or top-dose-only effect; inactive = no such curve, though single readings can be large or run the other way.

Experiment: Primary qHTS for Identification of Small Molecule Inhibitors of Huntingtin Promoter Activity; also: nearly all actives have a fitted effect of over 50% in size
Details: HEK293 HTT promoter firefly luciferase reporter (activity 0% = vehicle and -100% = no light), 24 h; series mostly up to 57.5 µM; activity change, negative = inhibition: at the top concentration
Excerpt: Assay Provider: Russell L. Margolis M.D.
Department Neurology, Johns Hopkins University School of Medicine, Baltimore, MD
Huntington's Disease (HD) is a neurodegenerative disorder caused by a CAG repeat expansion in exon 1 of huntingtin (HTT). While there are currently no disease-modifying treatments for HD, recent efforts have focused on development of nucleotide-based therapeutics to lower HTT expression. As an alternative to siRNA or oligonucleotide methods, we hypothesized that suppression of HTT expression might be accomplished by small molecules that either (1) directly decrease HTT expression by suppressing HTT promoter activity or (2) indirectly decrease HTT expression by increasing the promoter activity of HTT-AS, the gene antisense to HTT that appears to inhibit expression of HTT.
We developed and employed a high throughput screen for modifiers of HTT and HTT-AS promoter activity using luminescent reporter HEK293 cells; of the 52,041 compounds tested, we identified 898 replicable hits. We used a rigorous stepwise approach to assess compound toxicity and the capacity of the compounds to specifically lower huntingtin protein in 5 different cell lines, including HEK293 cells, HD lymphoblastoid cells, mouse primary neurons, HD iPSCs differentiated into cortical-like neurons, and HD hESCs. We found no compounds which were able to lower huntingtin without lowering cell viability in all assays, though the potential efficacy of a few compounds at non-toxic doses could not be excluded.
SEQUENCE No. (1, 2, 3, etc.); […] (e.g., Cells, Incubation, Reagent, etc.); VALUE and DESCRIPTION.
1; Reagent; 4 uL; 2,500 Hek293 luciferase reporter cells per wells
3; Compound; 23 nL; Control inhibitor / compound library
5; Reagent; 2.5 uL; Firefly Luc reagent; Dual-Glo Luciferase Reporter Assay System (Promega)
6; Time; 10 min; room temperature incubation
7; Detection; Luminescence; FLuc
NOTES (numbers refer to sequence above)
1; High-throughput screening, measuring luminescence from a Hek293 luciferase reporter, was performed in 1,536 well white-walled tissue-culture treated plates. 2,500 cells were plated in 4 µL of Opti-MEM per well using a Multidrop Combi Reagent Dispenser (ThermoFisher).
2; Assay plates were cultured for 24 hours.
3; Control inhibitor (PTC124; final concentration of 50 uM) and compound library (at final concentrations of 460 nM - 57.5 uM) were added to the assay plate using the Kalypsis Pintool Robotic System equipped with 1536 pinheads.
4; Cells were then incubated for 24 hours at 37 degrees C prior to luminescence measurements.
5; In all cases, luminescence was measured using the Dual-Glo Luciferase Reporter Assay System (Promega) following the manufacturer's instructions.
6; Room temperature incubation.
7; Luminescence signal was obtained using the PerkinElmer ViewLux plate reader. Results were normalized to vehicle control (0% activity) and zero RLU (-100% activity).
Potency is read from the fitted curve at half-maximal effect.

Row | SMILES | activity change, negative = inhibition | Potency
1 | COc1ccccc1Cc1nc2ccccc2nc1SCC(=O)N1CCCc2ccccc21 | -3.18% | 
2 | COc1ccc(-c2noc(CSc3nc(C)cc(=O)[nH]3)n2)cc1OC | -20.2% | 
3 | COC(=O)c1sccc1S(=O)(=O)N(CC(=O)Nc1ccc(C)c(F)c1)c1ccc(C)c(C)c1 | -10.9% | 
4 | O=S(=O)(c1ccccc1)c1nc(-c2ccc(Cl)cc2Cl)oc1N1CCCCC1 | -9.26% | 
5 | Cc1ccc(CSc2nc3cccnc3n2Cc2ccc(C(=O)NC3CC3)cc2)cc1 | 9.61% | 
6 | Cc1cc(C)c(/C=C/c2onc(C)c2S(=O)(=O)N2CCC(C(=O)Nc3ccc(Cl)cc3C)CC2)c(C)c1 | 3.16% | 
7 | CCOC(=O)c1ccc(NC(=O)c2csc3c2CCCCC3)cc1 | -10.1% | 
8 | Cc1cc(NC(=O)CSc2ncc(C(=O)Nc3ccc(Cl)cc3)c(=O)n2C)no1 | -1.72% | 
9 | Cc1cccc(CSc2nc3ccncc3n2Cc2ccc(C(=O)O)cc2)c1 | 4.83% | 
10 | CCc1cccc(CC)c1NC(=O)Cn1c(=O)c(-c2cc(C)ccc2NC(C)=O)nc2ccccc21 | -3.39% | 
11 | COc1ccc(N2CCN(C(=O)c3cn(C)c4ccc(S(=O)(=O)N5CCOCC5)cc4c3=O)CC2)cc1 | -18.7% [at 11.5 µM] | 
12 | COC(=O)c1cc(NC(=O)c2sc3ccccc3c2Cl)cc(C(=O)OC)c1 | -2.04% | 
13 | CCN(CC)CCNC(=O)CN1N=C(c2ccc(OC)cc2)CCC1=O | -8.91% | 
14 | CCS(=O)(=O)N1CCc2cc(C(=O)NCc3ccc(C)cc3)ccc21 | -14.9% | 
15 | COc1cc(-c2noc(-c3ccc(N4CCCC4)c([N+](=O)[O-])c3)n2)cc(OC)c1OC | -12.2% | 
16 | Cc1ccc(C)n1-c1nnc(N2CCC(C(=O)NCc3ccc(F)cc3)CC2)s1 | -27.7% | 
17 | CCOc1ccc(NC(=O)C2CCN(S(=O)(=O)c3cc(-c4noc(C)n4)ccc3C)CC2)cc1 | -10.5% | 
18 | Cc1ccc(C)n1-c1nnc(N2CCC(C(=O)NCc3ccccc3Cl)CC2)s1 | -11.2% | 
19 | O=C(NCc1ccccc1)c1ccc2c(c1)nc1n2CCCCC1 | 18.7% | 
20 | Cn1c(=O)n(Cc2c(F)cccc2Cl)c(=O)c2c1nc1n2CCN1c1ccc(F)cc1 | -1.17% | 
21 | CCOC(=O)N1CCc2c(sc(NCc3cccc(F)c3)c2C(=O)Nc2ccccc2OCC)C1 | -12.3% | 
22 | Cc1c(NC(=O)Nc2ccc(F)c(Cl)c2)c(=O)n(-c2ccccc2)n1C | -12.5% | 
23 | Cc1ccc2c(c1)N(C(=O)Nc1ccc(Br)cc1F)CCO2 | -0.729% | 

Row | SMILES | activity change, negative = inhibition | Potency
24 | CCOc1ccc(NC(=O)C(=O)NCCc2csc3nc(-c4ccccc4F)nn23)cc1 | -5.73% | 
25 | Cc1ccc(Oc2c(C(F)(F)F)oc3c(CN4CCCCC4)c(O)ccc3c2=O)cc1 | -41.6% | 
26 | Cc1cc(C)cc(NC(=O)CSc2oc(-c3ccccc3)nc2S(=O)(=O)c2ccc(Cl)cc2)c1 | -14.6% | 
27 | Cc1cccc(C)c1NC(=O)c1ccc(N)cc1 | 2.97% | 
28 | O=S(=O)(c1ccc(Br)cc1)c1nnn2c1nc(N1CCOCC1)c1sccc12 | 7.1% | 
29 | COc1cccc(Cn2c(SCc3ccc(C(=O)N4CCCCC4)cc3)nc3ccncc32)c1 |  | 12.6 µM (active)
30 | CCOC(=O)c1ccc(NC(=O)C2CC(=O)N(c3ccc(C(C)C)cc3)C2)cc1 (stereo unspecified) | 4.03% | 
31 | CCc1ccc(NC(=O)N2CCN(C(=O)c3nsc4ccccc34)CC2)cc1 | -28.2% | 
32 | CCN(CC)S(=O)(=O)c1ccc2c(c1)N(CC(=O)NCC(C)c1ccccc1)C(=O)CO2 (stereo unspecified) | -11.4% | 
33 | COc1ccc(-c2cc(NCc3ccc(F)cc3)n3cnnc3n2)cc1 | -27.2% | 
34 | COc1ccc(CCNC(=O)c2ccc(CSCc3ccc(C)cc3)o2)cc1OC |  | 25.1 µM (active)
35 | O=C(Nc1cc(C(F)(F)F)ccc1Cl)c1nc2ccccc2nc1N1CCCCC1 | -3.65% | 
36 | COc1ccc(Cl)cc1N(C)C(=O)c1cc2c(=O)oc3ccc(C)cc3c2s1 | -0.88% | 
37 | Cc1ccc(-n2nnnc2CNC(=O)c2ccccc2C)cc1C | 1.21% | 
38 | Cc1ccc(CCNC(=O)c2ccc(CNS(=O)(=O)c3ccc(C)cc3)cc2)cc1 | -5.53% | 
39 | COc1ccc(OC)c(-n2nnc3c(sc4nc(C)c(Br)c(C)c43)c2=O)c1 | -16% | 
40 | CC(=O)c1ccc(NC(=O)C2CCN(S(=O)(=O)c3c(C)noc3/C=C/c3ccc(C)cc3)CC2)cc1 | -21% | 
41 | CCOc1cc(-c2nnc(SCC(=O)NC3CCCCC3)nc2-c2ccc(OC)c(OCC)c2)ccc1OC | -8.07% | 
42 | CCOC(=O)c1cc2c(=O)n3ccccc3nc2n(CC2CCCO2)c1=NC(=O)c1ccc(C(C)(C)C)cc1 (stereo unspecified) | -8.51% | 
43 | CCOc1ccc(C(NC(=O)c2cc(OC)c(OC)c(OC)c2)c2cc(Cl)c3cccnc3c2O)cc1 (stereo unspecified) |  | 3.55 µM (active)
44 | CCOc1ccc(C2CC(=O)c3c([nH]c(C(=O)OCc4ccccc4)c3C)C2)cc1 (stereo unspecified) | -27.8% | 
45 | CC(=O)Nc1ccc(S(=O)(=O)N2CCN(c3ccccc3)CC2)cc1 | -26.9% | 
46 | COc1ccc(OCCn2cc(C(=O)C3CCCCC3)c3ccccc32)cc1 | -27.6% | 
